This note sets out measurements from PubChem BioAssay (Tox21).

Experiment [1] can be described thus: qHTS assay to test for compound auto fluorescence at 535 nm (green) in HEK293 cells (AID 720680).
The nature of experiment [2]: qHTS assay to test for compound auto fluorescence at 590 nm (red) in HEK293 cell free culture (AID 720683). The method in brief: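 Tox21 10K library compounds were pinned into cell-free DMEM with 10% FBS and fluorescence was read at excitation 540 nm. Activity is expressed as Rose Bengal sodium equivalency.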
On the technique in general: qHTS replaces the single test concentration by a dilution series.

Experiment [3] in a line: qHTS assay to test for compound auto fluorescence at 590 nm (red) in HepG2 cell free culture (AID 720684). In short, it runs like this: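 Ex 540 / Em 590 nm read of compound in cell-free MEM (10% FBS). Rose Bengal sodium reference.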
Experiment [4] in a line: qHTS assay to test for compound auto fluorescence at 460 nm (blue) in HepG2 cell free culture (AID 720685). In short, it runs like this: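 Cell-free plates of MEM plus 10% FBS received 23 nL compound or DMSO vehicle; blue-channel (405/460 nm) intensity scored against triamterene as reference fluorophore.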
The nature of experiment [5]: qHTS assay to test for compound auto fluorescence at 535 nm (green) in HepG2 cell free culture (AID 720686).
The nature of experiment [6]: qHTS assay to test for compound auto fluorescence at 460 nm (blue) in HepG2 cells (AID 720687). The method in brief:
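Cells (2,000/well in MEM with 10% FBS) attached overnight at 37 C, then were exposed to compound or DMSO for 1 hr at 37 C, 5% CO2. Fluorescence read at Ex/Em 405/460 nm, expressed as triamterene-equivalent signal.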

Experiment [7] deals with Glucocorticoid receptor (Homo sapiens) (UniProt P04150). Description: qHTS assay to identify small molecule agonists of the glucocorticoid receptor (GR) signaling pathway (AID 720691; active means well fitted activation curve with a large enough effect in the signal ratio in the repeat runs, not every such curve was filed as active; the % refers to the signal ratio). In short, it runs like this: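 HeLa GR-bla reporter line; cells pre-incubated 4 h, compound in DMSO 18 h at 37 C; LiveBLAzer B/G FRET substrate 2 h RT; fluorescence intensity read-out.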
For experiment [8] the target is unchanged. Description: qHTS assay to identify small molecule antagonists of the glucocorticoid receptor (GR) signaling pathway (AID 720692; active means well fitted inhibition curve with a large enough effect in the signal ratio in the repeat runs, not every such curve was filed as active; the % refers to the signal ratio; further: potency means the concentration at half of the fitted maximal effect). In short, it runs like this:
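Read-out: beta-lactamase FRET substrate fluorescence, 2 h at room temperature, in HeLa cells stably carrying a GRE-driven bla reporter. Compounds were co-incubated with 5 nM dexamethasone agonist (final) for 18 h at 37 C.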

Experiment [9] can be described thus: qHTS assay to identify small molecule antagonists of the glucocorticoid receptor (GR) signaling pathway - cell viability counter screen (AID 720693). Further: nearly all actives have a fitted effect of over 55% in size.
Experiment [10] can be described thus: qHTS assay for identifying genotoxic compounds that show differential cytotoxicity against isogenic chicken DT40 cell lines with known DNA damage response pathways - wild type cell line (AID 743012). Further: nearly all actives have a fitted effect of over 60% in size. Further: potency means the concentration at half of the fitted maximal effect. In short, it runs like this:
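CellTiter-Glo luminescence readout of viability in wild type DT40 cells after 40 h compound exposure at 37 C/5% CO2; 300 cells/well; reagent incubated 30 min at room temperature before reading.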

Experiment [11] is described as follows: qHTS assay for identifying genotoxic compounds that show differential cytotoxicity against isogenic chicken DT40 cell lines with known DNA damage response pathways - Rev3 mutant cell line (AID 743014). Further: nearly all actives have a fitted effect of over 55% in size. Further: potency means the concentration at half of the fitted maximal effect.
Experiment [12] is described as follows: qHTS assay for identifying genotoxic compounds that show differential cytotoxicity against isogenic chicken DT40 cell lines with known DNA damage response pathways - Rad54/Ku70 mutant cell line (AID 743015). Further: nearly all actives have a fitted effect of over 60% in size. Further: potency means the concentration at half of the fitted maximal effect.
Experiment [13] can be described thus: qHTS assay to identify small molecule antagonists of the androgen receptor (AR) signaling pathway using the MDA cell line - cell viability counter screen (AID 743041; further: nearly all actives have a fitted effect of over 45% in size). The method in brief:
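In this qHTS counter assay, fluorescence intensity after CellTiter-Fluor addition indicated viability of MDA-kb2 AR-luc cells given compounds and R1881 for 16 h at 37C.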

Experiment [14] is described as follows: qHTS assay to test for compound auto fluorescence at 535 nm (green) in HEK293 cell free culture (AID 720682). In short, it runs like this:
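Green-label autofluorescence (485 nm excitation, 535 nm emission) measured on compound added to cell-free culture medium (DMEM, 10% FBS). Output is expressed relative to fluorescein.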

A short description of experiment [15]: qHTS assay to identify small molecule antagonists of the androgen receptor (AR) signaling pathway - cell viability counter screen (AID 743033; further: nearly all actives have a fitted effect of over 45% in size).
Experiment [16] has as its target Androgen receptor (Homo sapiens) (UniProt P10275). Description: qHTS assay to identify small molecule agonists of the androgen receptor (AR) signaling pathway (AID 743036; active means well fitted activation curve with a large enough effect in the signal ratio in the repeat runs, with a control signal flat, not every such curve was filed as active; the % refers to the signal ratio). In short, it runs like this: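 AR-UAS-bla HEK293 cells, plated 4 h before dosing, were treated with compound for 16 h at 37C. beta-Lactamase reporter read after 2 h with LiveBLAzer B/G FRET substrate at room temperature.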

The target is the same in experiment [17]. Description: qHTS assay to identify small molecule agonists of the androgen receptor (AR) signaling pathway using the MDA cell line (AID 743040; further: nearly all actives have a fitted effect of over 20% in size). The method in brief: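 Cell-based luciferase reporter: MDA-kb2, MMTV promoter (AR + GR response elements). 16 h compound exposure at 37C; ONE-Glo, 30 min RT, luminescence.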
Experiment [18] can be described thus: qHTS assay to test for compound auto fluorescence at 460 nm (blue) in HEK293 cell free culture (AID 720681). The method in brief: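 Test compounds were pinned into cell-free culture medium (DMEM with 10% FBS) and fluorescence was read directly at Ex/Em 405/460 nm. Signals were expressed as fluorescence equivalents of triamterene, with DMSO vehicle as control.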

Experiment [19] addresses Androgen receptor (Homo sapiens) (UniProt P10275). In words: qHTS assay to identify small molecule antagonists of the androgen receptor (AR) signaling pathway using the MDA cell line (AID 743042; further: nearly all actives have a fitted effect of over 55% in size). The method in brief:
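MDA-kb2 cells (human breast carcinoma, stably carrying an MMTV-luciferase reporter responsive to AR and GR) were plated at 3,000 cells/well and preincubated 5 hr at 37C, then given compound plus R1881 agonist for 16 h. ONE-Glo luminescence was read.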

The structures appear in SMILES notation. Values without a mark were called inactive. Records with an inconclusive call do not appear. Calls of active or inactive are those of the source. Unless noted, the call rests on the fitted dose curve; in most records, active means well fitted curve in the direction sought with a large enough effect in the repeat runs; inconclusive means weak or mixed curves; inactive means no such curve, though single readings can be large; an effect the other way counts as inactive or inconclusive.
On the % scale 0 is the no-effect control and ±100 the full control effect.

Glucocorticoid receptor (Homo sapiens), sequence (P04150 whole entry, looked up): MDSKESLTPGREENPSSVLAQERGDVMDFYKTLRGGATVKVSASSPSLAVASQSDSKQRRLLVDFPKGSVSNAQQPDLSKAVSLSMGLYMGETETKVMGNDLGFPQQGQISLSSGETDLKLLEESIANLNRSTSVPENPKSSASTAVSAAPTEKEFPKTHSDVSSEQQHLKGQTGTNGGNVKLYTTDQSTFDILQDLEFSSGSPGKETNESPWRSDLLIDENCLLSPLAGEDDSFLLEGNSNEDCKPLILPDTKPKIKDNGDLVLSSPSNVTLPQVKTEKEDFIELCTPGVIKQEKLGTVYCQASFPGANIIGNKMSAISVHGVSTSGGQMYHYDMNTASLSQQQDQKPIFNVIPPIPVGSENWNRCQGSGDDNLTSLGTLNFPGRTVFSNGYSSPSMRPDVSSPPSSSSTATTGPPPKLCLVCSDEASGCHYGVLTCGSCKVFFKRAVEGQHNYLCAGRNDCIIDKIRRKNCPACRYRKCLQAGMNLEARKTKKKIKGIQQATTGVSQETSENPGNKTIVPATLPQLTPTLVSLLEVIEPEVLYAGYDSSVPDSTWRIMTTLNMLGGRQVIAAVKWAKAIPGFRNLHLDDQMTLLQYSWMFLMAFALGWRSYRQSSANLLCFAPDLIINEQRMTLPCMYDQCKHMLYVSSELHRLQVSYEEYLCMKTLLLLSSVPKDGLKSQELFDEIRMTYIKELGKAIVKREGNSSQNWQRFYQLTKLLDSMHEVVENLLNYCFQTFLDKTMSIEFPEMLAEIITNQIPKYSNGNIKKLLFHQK
Androgen receptor (Homo sapiens), sequence (P10275 whole entry, looked up): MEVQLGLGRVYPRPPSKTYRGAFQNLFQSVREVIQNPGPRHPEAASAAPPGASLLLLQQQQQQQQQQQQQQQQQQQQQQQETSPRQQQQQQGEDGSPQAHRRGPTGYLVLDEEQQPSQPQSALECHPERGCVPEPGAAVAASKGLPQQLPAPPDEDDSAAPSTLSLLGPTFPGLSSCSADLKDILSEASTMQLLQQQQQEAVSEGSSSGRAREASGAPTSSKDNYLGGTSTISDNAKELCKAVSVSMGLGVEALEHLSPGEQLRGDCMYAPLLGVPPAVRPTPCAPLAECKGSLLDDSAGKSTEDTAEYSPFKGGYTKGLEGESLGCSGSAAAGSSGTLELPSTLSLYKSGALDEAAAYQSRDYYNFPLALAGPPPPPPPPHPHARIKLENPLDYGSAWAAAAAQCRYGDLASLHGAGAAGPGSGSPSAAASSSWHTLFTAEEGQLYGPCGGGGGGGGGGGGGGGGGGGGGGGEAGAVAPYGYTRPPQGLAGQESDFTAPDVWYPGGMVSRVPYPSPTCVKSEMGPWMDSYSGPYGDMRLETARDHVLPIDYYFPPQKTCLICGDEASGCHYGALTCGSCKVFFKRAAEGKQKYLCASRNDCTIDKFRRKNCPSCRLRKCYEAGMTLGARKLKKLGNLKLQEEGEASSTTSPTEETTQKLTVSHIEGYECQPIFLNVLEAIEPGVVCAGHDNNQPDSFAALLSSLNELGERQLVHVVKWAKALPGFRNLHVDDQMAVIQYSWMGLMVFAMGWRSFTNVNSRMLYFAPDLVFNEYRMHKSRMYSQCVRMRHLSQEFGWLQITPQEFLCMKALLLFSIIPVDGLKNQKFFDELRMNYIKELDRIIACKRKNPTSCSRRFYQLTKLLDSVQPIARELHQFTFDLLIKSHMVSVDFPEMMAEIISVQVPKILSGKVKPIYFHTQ

`CC(C)(C)c1cc(CO)cc(C(C)(C)C)c1O`: the outcome in experiment [1], in [2], in [3] and in [5] was inactive. Moreover, the Potency entry in [4], in experiment [6], in experiment [7], in [9] and in experiment [13] was “inactive” each time. The Potency in [8] is 44.5 µM (active); in experiment [10], 31.2 µM (active); in experiment [11], 27.8 µM (active); in experiment [12], 22.1 µM (active).

For the compound `COC(=O)C(C)=O`, the call in experiment [1], in [14], in [2], in experiment [3] and in experiment [5] was inactive. For the same compound, the Potency result in experiment [4], in [6], in experiment [7], in experiment [8], in experiment [9] and in experiment [10] was “inactive” each time. Moreover, the Potency entry in experiment [11], in experiment [12] and in [13] was “inactive” throughout.

Regarding `CC(=O)N(O)CCCCCNC(=O)CCC(=O)N(O)CCCCCNC(=O)CCC(=O)N(O)CCCCCN`, in [1], the fluorescence, % of fluorescein is 0.127% [at 18.6 µM]. In addition, in [14], the activity change is 0.033% [at 18.6 µM]. Further, the fluorescence, % of fluorescent control was -0.0386% [at 18.6 µM] in [2], 0.0393% [at 18.6 µM] in experiment [4] and 0.041% [at 18.6 µM] in [6]. Besides, in [3], the fluorescence, % of Rose Bengal is -0.352% [at 18.6 µM]. Further, the fluorescence, % of fluorescein control in experiment [5] was 0.169% [at 18.6 µM]. Besides, the Potency result in experiment [7], in [8], in experiment [9], in [11], in [12] and in experiment [15] was “inactive” throughout. In addition, the Potency result in [17] and in experiment [13] was “inactive” in each case. Further, the result in experiment [16] was inactive.

As for `Cc1ccccn1`, the result in experiment [1], in [14], in experiment [2], in experiment [3] and in experiment [5] was inactive. Moreover, the Potency result in [4], in [6], in experiment [7], in experiment [8], in experiment [9] and in [10] was “inactive” throughout. Further, the Potency entry in [11], in experiment [12], in experiment [15] and in [13] was “inactive” each time.

Regarding `CCOC(=O)[C@H](CCc1ccccc1)N[C@H]1CCc2ccccc2N(CC(=O)O)C1=O`, the outcome in [1], in experiment [14], in [2], in experiment [3] and in experiment [5] was inactive. In addition, the Potency entry in experiment [4], in experiment [9] and in experiment [13] was “inactive” each time. The Potency in [10] was 11.9 µM (active); in experiment [11] it was 23.7 µM (active); in [12], 21.1 µM (active).

Take `Cc1ccc(C)o1`: the Potency result in experiment [18], in experiment [4], in experiment [6], in [7], in experiment [8] and in experiment [9] was “inactive” throughout. Also, the Potency entry in [10], in experiment [11], in experiment [15] and in experiment [13] was “inactive” each time. Also, the result in [14], in experiment [2], in experiment [3] and in experiment [5] was inactive.

Turning to `C[Si](C)O[Si](C)(C)O[Si](C)(C)O[Si](C)C`, the Potency entry in experiment [18], in [4], in [6], in experiment [7], in experiment [8] and in [9] was “inactive” in each case. Also, the Potency result in [10], in [11], in experiment [15] and in experiment [13] was “inactive” each time. The compound was called inactive in experiment [2], in experiment [3] and in experiment [5].

For the compound `O=C(c1ccc(O)cc1)c1ccc(O)cc1`, the compound was called inactive in experiment [14], in [2], in experiment [3] and in experiment [5]. Besides, the Potency entry in experiment [4], in [6], in [7], in experiment [8], in experiment [9] and in experiment [10] was “inactive” each time. The Potency entry in experiment [11], in [12], in [17], in [13] and in experiment [19] was “inactive” each time.

For `ClC(Cl)(Cl)c1ccc(C(Cl)(Cl)Cl)cc1`, the Potency result in experiment [18], in experiment [4], in experiment [6], in experiment [7], in experiment [8] and in experiment [9] was “inactive” throughout. For the same compound, the Potency result in experiment [10], in experiment [11], in experiment [12], in [15] and in [13] was “inactive” each time. For the same compound, the result in experiment [2], in [3] and in [5] was inactive.

With `CCCC[C@H]1CN(CC2CCOCC2)C(=O)OC12CCN(C1(C)CCN(C(=O)c3c(C)ncnc3C)CC1)CC2`, the outcome in [14], in [2], in [3] and in experiment [5] was inactive. Moreover, the Potency result in experiment [4], in experiment [6], in experiment [9], in experiment [10], in experiment [11] and in [12] was “inactive” each time. Also, the Potency result in [15] and in experiment [13] was “inactive” in each case.
